Neddylation inh: cullin neddylation inhibition; P61081+Q13564; TR-FRET cullin neddylation, biochemical; calls only at 25 µM; AID 651699; hit rate 0.58% among 360,000; in the data active means inhibition above about 36%
Rin1 Abl inh: inhibitors of human Rin1-Abl protein interaction. TR-FRET Rin1/Abl binding, biochemical. inhibition, % at 7.35 µM. hit rate 0.4% among 360,000. AID 588664; in the data active means inhibition above about 5%, passing the limit was not always enough
MBD2 DNA inh: inhibitors of human MBD2 binding to methylated oligonucleotide; Q9UBB5; TR-FRET; inhibition, % at 4.4 µM; hit rate 0.31% among 370,000; AID 686964; in the data active means inhibition above about 13%
Target sequence (Q9UBB5 whole entry, looked up): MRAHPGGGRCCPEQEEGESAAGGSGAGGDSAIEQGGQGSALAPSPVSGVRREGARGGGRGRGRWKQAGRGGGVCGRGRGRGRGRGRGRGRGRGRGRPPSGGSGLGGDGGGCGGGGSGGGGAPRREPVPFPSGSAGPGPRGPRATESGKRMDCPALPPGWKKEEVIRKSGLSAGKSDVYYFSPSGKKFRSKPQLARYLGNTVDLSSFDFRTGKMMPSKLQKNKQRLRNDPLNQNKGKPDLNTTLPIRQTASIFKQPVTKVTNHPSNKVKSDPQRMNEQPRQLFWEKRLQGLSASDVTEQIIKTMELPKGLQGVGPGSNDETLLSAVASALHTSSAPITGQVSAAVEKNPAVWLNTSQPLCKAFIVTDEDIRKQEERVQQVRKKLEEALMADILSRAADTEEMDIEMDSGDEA
UHRF1 MBD2 ctr: UHRF1 methyl-DNA binding inhibition | Q96T88 | UHRF1 binding to methylated oligo, TR-FRET | inhibition, % at 4.4 µM | hit rate 0.75% among 370,000;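 further: UHRF1 SRA domain binding a hemimethylated CpG hairpin DNA probe; 0% = median of test compound wells and 100% = reference inhibitor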
LEDGF integ inh: blocks HIV-1 LEDGF/p75-dependent DNA integration | AID 743269 | TR-FRET IN-LEDGF/p75 DNA integration, Eu/Cy5 | inhibition, % at 3.7 µM | hit rate 0.64% among 370,000;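 active means inhibition above the screen-wide mean plus 3 SD, cut at about 13% in these data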;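 further: signal is the Cy5 over europium emission ratio at 671 and 618 nm; 0% = plate median of compound wells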
proKLK7 act: activators of human kallikrein-7 zymogen; P49862; purified proKLK7, EDANS-DABCYL substrate fluorescence; 100% is mature enzyme control, 0% vehicle; activation, % at 7 µM; hit rate 0.9% among 370,000; AID 652039;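 active means activation above the mean of all tested compounds plus 3 SD, computed per campaign excluding outliers beyond control limits, cut at about 13% in these data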
UHRF1 ctr MBD2: UHRF1 methyl-oligo binding inhibition as MBD2 counter-screen. hit rate 25% among 1,000. AID 720530. UHRF1 binding to methylated oligonucleotide, TR-FRET. inhibition, % at 4.4 µM. shares compounds with MBD2 DNA inh;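 further: UHRF1 SRA domain binding a labeled hemimethylated CpG hairpin DNA; 0% = vehicle only and 100% = reference inhibitor with vehicle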
MBD2 DBD conf: MBD2-DBD methyl-DNA binding inhibition, TR-FRET confirmation. hit rate 26% among 1,000. TR-FRET MBD2-DBD binding to methylated oligonucleotide. inhibition, % at 4.4 µM. shares compounds with MBD2 DNA inh; in the data active means inhibition above about 14%
Numbers without * were called inactive; i = inactive; nt = no result shown. The list is not random: actives were taken first. Their share in the collection is about 3.1%. Unless noted, no stated cut-off is given here; in the data, active means inhibition above about 21%; inactive means the rest.

SMILES	Neddylation inh	Rin1 Abl inh	MBD2 DNA inh	UHRF1 MBD2 ctr	LEDGF integ inh	proKLK7 act	UHRF1 ctr MBD2	MBD2 DBD conf
O=S(=O)(Nc1cccc(S(=O)(=O)N2CCCC2)c1)c1cccc(Br)c1	i	2	105*	-1	-2	0	8	2
COC(=O)c1ccc(Oc2ccc3nnc(C)n3n2)cc1	i	1	13*	8	-2	0	-1	3
CCOC(=O)CSc1nc(C(C)C)nc2sc(C)c(C)c12	i	3	45*	2	-1	0	2	4
COc1ccc(NC(=O)N(C)C[C@@H]2OCc3cn(nn3)CCCC(=O)N([C@H](C)CO)C[C@H]2C)cc1	i	-2	17*	6	-1	1	9	4
CCc1sc(NC(=O)c2cc3ccccc3oc2=O)nc1-c1cccs1	i	-1	-4	-4	0	0	nt	nt
O=C(CSc1ccccc1)N1CCc2ccccc21	i	-1	14*	22*	4	0	2	2
CCN(CC)CCNC(=O)c1ccc2c(c1NCCO)C(=O)c1ccccc1C2=O	i	-26	22*	4	11	1	15	30*
CC(C)(C)N(Cc1cn(Cc2ccccc2)nn1)S(=O)(=O)c1ccccc1Br	nt	nt	-6	5	6	0	nt	nt
COc1ccccc1C(=O)NC(CCSC)C(=O)NCC(c1cccs1)N(C)C (configuration not stated)	i	2	14*	3	0	0	11	2
COc1ccc(C(=O)Nc2ccccc2N2CCN(C(=O)c3ccccc3)CC2)cc1Br	i	2	-4	0	-2	0	nt	nt
CCOc1ccc(N2CC(C(=O)N3CCN(C(=O)c4ccco4)CC3)CC2=O)cc1 (configuration not stated)	i	-1	2	-1	2	0	nt	nt
Cc1ccc2sc(N(CCCN(C)C)C(=O)c3ccc(S(=O)(=O)N(C)Cc4ccccc4)cc3)nc2c1C	i	2	56*	0	-2	-2	3	1
CCCSC1=N/C(=C\c2ccc([N+](=O)[O-])o2)C(=O)S1	i	3	19*	52*	35*	0	21*	4
COC(=O)Cn1ncc(N2CC(C)OC(C)C2)c(Cl)c1=O (configuration not stated)	i	-1	-6	2	4	0	nt	nt
COc1cc2c(cc1OC)C(=O)CCC2	i	1	-3	-1	4	1	nt	nt
CCN(CC)C(=O)c1csc([C@@H]2O[C@H](CO)[C@H](O)[C@H](O)[C@H]2O)n1	i	-2	26*	2	-1	-1	4	3
CCOc1ccc(CCNC(=O)Cc2ccccc2)cc1OCC	nt	nt	3	-1	4	nt	nt	nt
Cc1cc(C)c(OCC(=O)OCC(=O)NNC(=O)c2ccccc2F)c(C)c1	i	0	22*	3	-7	0	5	2
COc1ccc(C(=O)NNC(=O)CN2CCN(c3nc(-c4ccccc4)cs3)CC2)cc1	i	2	3	5	-1	0	nt	nt
Cc1cccc(C)c1OCc1cc(C(=O)N2CCNC(=O)C2)no1	i	2	-6	1	3	0	nt	nt
CS(=O)(=O)N1CCC(C(=O)Nc2ccc(C(N)=O)cc2)CC1	i	0	40*	-1	-2	0	5	1
COC(=O)[C@H](CC(C)C)N(Cc1cn(CC2CCCCC2)nn1)S(=O)(=O)c1ccc(F)cc1Br	nt	nt	19*	21*	3	1	7	12
Cn1ccnc1SCC(=O)Nc1nc2ccccc2s1	i	1	14*	5	-2	0	5	1
COc1ccc2nc(C)cc(Nc3ccc(N4CCN(C)CC4)cc3)c2c1	i	-3	56*	54*	10	0	49*	51*
O=C(NCCN1CCN(C(=O)c2ccc(F)cc2)CC1)c1ccc(F)cc1	i	4	14*	0	0	0	11	3
